Laboratory results published in PubChem BioAssay (NCI).
Values joined by “and” are separate entries in the source; they are usually repeats but may differ in a detail not shown here. Equal values may be shown once. The panel holds about 83,000 compounds, 20% with a hit somewhere; the sample as a whole holds those more often.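 Step 1: grow cells in 96-well plates. Step 2: add test compound at a single concentration. Step 3: incubate 48 h. Step 4: record percent growth.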 A number with no mark means an inactive call. Active and inactive are the calls of the source. How the source made its calls: active means growth percent below 10; inactive means the rest.

Tested on: MDA-MB-468 breast
Assay: NCI-60 one-dose screen, 48 h (100 = growth as untreated, 0 = no growth, -100 = all killed)
Settings: 10 µM unless noted

Row | SMILES | growth
1 | CCCC(=O)c1cccs1 | 96.9%
2 | Cn1cc(-c2csc(-c3cn(CCCN4CCCCC4)c4ccccc34)n2)c2cccnc21 | 99.8%
3 | COc1cc2cc(NCc3cccc(Cl)c3)nc(C)c2cc1OC | 46.6%
4 | COC(c1ccc2c(c1)OCO2)C(C)Br (stereo not given) | 93.4%
5 | CCOc1ccc(C(=O)Nc2ncc(Cc3ccc(F)cc3)s2)cc1 | 31.9%
6 | COc1ccc(-c2cn[nH]c2-c2cc(OC)c(OC)c(OC)c2)cc1 | 11.8%
7 | Cc1cccc(C[C@H](NC(=O)Nc2ccc(C)cc2F)C(=O)N[C@@H]2C(=O)N3C[C@H](O)C[C@H]3C(=O)N3CCN(C)C[C@H]3C(=O)N[C@@H](C)C(=O)N3C[C@H](C)C[C@H]3C(=O)O[C@H]2C)c1 | 6.46% (active)
8 | CC[C@]1(O)C[C@H]2CN(CCc3c([nH]c4ccccc34)C(C(=O)OC)(c3cc4c(cc3OC)N(C)[C@H]3[C@@](O)(C(=O)OC)[C@H](OC(C)=O)[C@]5(CC)[C@@H]6C[C@@H]6CN6CC[C@]43[C@@H]65)C2)C1 (stereo not given in full) | 28.1%
9 | CCCCc1nc(Cl)c(C2CC(c3ccc(S(N)(=O)=O)cc3)=NN2c2ccc(C#N)cc2)[nH]1 (stereo not given) | 64.5%
10 | CCOC(=O)CSCCC#N | 109%
11 | CCOC(=O)CN(c1sc(C)c(C)c1C(=O)OCC)S(=O)(=O)c1ccc(C)cc1 | 89.6%
12 | COc1cccc(-c2cc(-c3cccc(Cl)c3)c(C#N)c(=O)[nH]2)c1 | 70.1%
13 | C#C[C@]1(O)CC[C@H]2[C@@H]3CC=C4c5sc(Nc6cccc(C)n6)nc5CC[C@]4(C)[C@H]3CC[C@@]21C | 35.7%
14 | O=C1c2cc3c(cc2-c2c1c1ccc(Cl)cc1c(=O)n2C[C@H](O)CO)OCO3 | -53.8% (active)
15 | COc1cc(NC(=O)C2=C(C)NC(C)=C(C(=O)Nc3cc(OC)c(Cl)cc3OC)C2c2cccc([N+](=O)[O-])c2)c(OC)cc1Cl | -11.7% (active)
16 | COc1ccc(/C=C/c2nc(Nc3cccc(NC(C)=O)c3)c3ccccc3n2)cc1 | 67.1%
17 | COc1cccc(C2C3=C(COC3=O)N(CCO)c3cc4c(cc32)OCO4)c1 (stereo not given) | -36.3% (active)
18 | Nn1c(Nc2ccc(S(=O)(=O)Nc3ncccn3)cc2)nnc(/C=C/c2c(O)ccc3ccccc23)c1=O | 96%
19 | Cc1c(-c2nc3ccc(F)cc3c(=O)[nH]2)c2ccccc2n1C | 6.2% (active)
20 | Fc1ccc(CNc2c3ccccc3nc3ccccc23)c(F)c1 | -4.03% (active)

Row | SMILES | growth
21 | C/C(Cc1ccc(Cl)cc1)=C(/c1ccccc1)c1ccc(OCCN)cc1 | 97.2%
22 | O=C(Nc1ccc(-n2ccc3c(NC(=O)c4ccccc4)ncnc32)cc1)Nc1ccc(Cl)c(Cl)c1 | -36.7% (active)
23 | COc1ccc(-c2csc(NC(=O)CSc3nc(-c4ccccc4)cc(=O)[nH]3)n2)cc1 | 14.9%
24 | CCCCCCCCCCC(=O)CCCCCCCCCC | 107%
25 | COC(=O)Nc1ccc(-c2nc(-c3cccc(OC)c3)c(-c3ccnc(Br)c3)[nH]2)cc1 | 39.1%
26 | CCOC(=O)c1csc(N)n1 | 95.6% and 91.5%
27 | O=C(Cn1c(=O)sc2ccccc21)NNS(=O)(=O)c1ccccc1[N+](=O)[O-] | 107%
28 | COc1cc(-c2cc(-c3nc4ccc(F)cc4[nH]3)[nH]n2)cc(OC)c1OC | 16.6%
29 | CN(C)CCN1C(=O)c2cccc3c(-c4ccc5ncn(C6CCCCC6)c5c4)ccc(c23)C1=O | 4.33% (active)
30 | COCCOCCOCc1n(Cc2ccc3ccccc3n2)c2ccccc2[n+]1Cc1ccc2ccccc2n1 | -17.4% (active)
31 | COc1cccc(-c2nc(-c3ccc(NC(=O)OC(C)C)cc3)[nH]c2-c2ccnc(Br)c2)c1 | 18.2%
32 | COc1ccc(/C=C/C(=O)c2c(C)nc3ccccc3c2/C=C/c2ccccc2)cc1O | 40.1%
33 | COc1cc(C2CC(c3cccc(Br)c3)=NN2C(C)=O)cc(OC)c1OC (stereo not given) | 24.1%
34 | O=S(=O)(NCCCNc1nccc(-c2c(-c3ccc(F)c(O)c3)nc3sccn23)n1)c1ccc(F)cc1 | -0.153% (active)
35 | Cc1c2c[n+](C(C)C)ccc2c(C)c2c1[nH]c1ccccc12 | -37% (active)
36 | C=CCOc1ccc(Cl)cc1Cl | 111%
37 | C[C@@H]1N=C(c2ccc(Br)cc2)Nc2nc3ccccn3c2C1=O | -0.502% (active)
38 | COc1cc(-c2nnc(-c3nc(-c4cc(OC)c(OC)c(OC)c4)n4ccccc34)o2)ccc1N | 97.7%
39 | O=C1CCCN1c1cccc2cccnc12 | 98.8%
40 | CCN(CC)Cc1cc(Nc2c3ccc(Cl)cc3nc3c(C)cccc23)ccc1O | -67% (active)
